The panel holds about 83,000 compounds, 20% with a hit somewhere; the sample as a whole holds those more often.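 Single-concentration screen, 48 h exposure, 96-well plates. Endpoint: percent growth. Below 10 = active.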 Activity calls are given as the source filed them.
The compounds below were run on HL-60(TB) leukemia (assay: NCI-60 one-dose screen, 48 h (100 = growth as untreated, 0 = no growth, -100 = all killed)). Details: 10 µM unless noted.

Structure (SMILES)	growth
Nc1nc(-c2ccccc2Br)nn1-c1nc2ccccc2s1	99.3% (inactive)
O=C1c2cccc3c(-c4ccc5c(c4)ncn5C4CCCCC4)ccc(c23)C(=O)N1c1nc2ccccc2s1	76% (inactive)
O=c1ccc2nc(-c3ccccn3)nn(-c3ccccc3)c-2c1	31.1% (inactive)
Cc1csc(NC(c2ccc(Br)cc2)c2c(C)nc3ccccn23)n1 (stereo not given)	102% (inactive)
CC(=O)c1nn(-c2ccc(C)cc2)cc1C(=O)c1cc2c(ccc3ccccc32)oc1=O	104% (inactive)
CC(C)(C)c1ccc(C(=O)Nc2sc3cc(O)ccc3c2C(N)=O)cc1	43.3% (inactive)
N#Cc1c(N)sc(=S)c2c1CCCC2	97.6% (inactive)
CC(=O)Oc1c(C)c(OC(C)=O)c2c(c1C(C)=O)OC1CC(=O)C(C(C)=O)=C(O)C21C (stereo not given)	79.4% (inactive)
COC(=O)c1cc2oc(/C=N\NC(=O)c3cc4oc(C)c(C)c4[nH]3)cc2[nH]1	103% (inactive)
COc1cccc(N2CCN(c3ncnc4cc[nH]c34)CC2)c1	71.3% (inactive)
N#Cc1c2c([nH]c(=O)c1C(N)=O)CCCCC2	104% (inactive)
Nc1c2ccccc2nc2ccccc12 (tested in a mixture with another compound)	26.8% (inactive)
COc1cc(CNC(=O)CCCC/C=C/C(C)C)ccc1O	91.1% (inactive)
CCOC(=O)CSc1c(-c2ccccc2)c2cc(Cl)ccc2[nH]c1=O	84.7% (inactive)
CC(C)C[C@H](NC(=O)Cn1ccc(NCc2ccccc2)cc1=O)B(O)O	3.72% (active)

Reference: PubChem BioAssay (NCI)
